Screening results from PubChem.
Most compounds without a hit are left out; they make up all but 2.3% or so of the library.
CHT inh = inhibits the human high affinity choline transporter | Q9GZV3 | CHT-expressing cells, membrane potential dye, choline response; active compounds read low | B-score at 10 µM | actives 0.86% (n = 310,000);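 active = B-score over 3 SD under the library average, and starting fluorescence ratio not unusually high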;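 note: choline stimulus applied at its EC90 after an EC20 pre-addition; B-score computed on integrated fluorescence ratio after choline addition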
Target sequence (Q9GZV3 whole entry, looked up): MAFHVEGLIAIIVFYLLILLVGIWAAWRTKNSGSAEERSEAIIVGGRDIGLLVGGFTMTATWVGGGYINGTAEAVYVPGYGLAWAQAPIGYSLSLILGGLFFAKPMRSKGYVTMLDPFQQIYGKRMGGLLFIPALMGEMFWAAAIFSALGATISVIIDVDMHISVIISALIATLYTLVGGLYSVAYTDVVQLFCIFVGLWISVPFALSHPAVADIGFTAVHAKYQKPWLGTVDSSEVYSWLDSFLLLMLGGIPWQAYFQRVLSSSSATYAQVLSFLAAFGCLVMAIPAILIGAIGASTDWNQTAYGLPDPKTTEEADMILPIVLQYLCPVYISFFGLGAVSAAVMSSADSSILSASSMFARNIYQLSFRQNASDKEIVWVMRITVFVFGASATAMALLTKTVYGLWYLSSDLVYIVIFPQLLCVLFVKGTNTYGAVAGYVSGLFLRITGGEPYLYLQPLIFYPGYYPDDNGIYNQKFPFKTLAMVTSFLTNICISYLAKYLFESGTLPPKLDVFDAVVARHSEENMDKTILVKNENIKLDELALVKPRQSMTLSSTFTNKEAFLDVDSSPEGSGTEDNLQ
TMEM16A inh = blocks the mouse calcium-activated chloride channel TMEM16A. normalized B-score (activity score, 25-100; higher = stronger inhibition) at 10 µM. AID 588511. HEK293 TMEM16A/YFP iodide influx fluorescence, ionomycin. actives 1.2% (n = 310,000);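 active = ratio plate-corrected score three or more library SD toward inhibition, starting fluorescence score within five deviations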;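 note: score derived from kinetic fluorescence span divided by baseline fluorescence per well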
CHT allo act = allosterically activates the human high affinity choline transporter; CHT-expressing cells, membrane potential dye, choline EC20; active compounds read high; LV-AA mutant CHT in HEK293 cells; B-score at 10 µM; actives 0.49% (n = 310,000);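 active = initial fluorescence not abnormally high and integrated response B-score, plate-corrected, over 3 SD above library mean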
TMEM16A act = mouse TMEM16A channel activation, primary screen | HEK293 TMEM16A/YFP-H148Q/I152L, iodide quench fluorescence; active compounds read low | B-score at 10 µM | actives 0.3% (n = 340,000) | AID 623877;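 active = fluorescence-ratio B-score plate-corrected deviation score at least 3 library SD below zero, with starting fluorescence score within 5 deviations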;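 note: channel opened by trigger with iodide after compound preincubation; score built on the fluorescence ratio of max minus min over baseline; more negative score means more quench and so TMEM16A activation or potentiation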
* marks the source's active call; other numbers are inactive results; i = inactive; · = not tested or not shown.

SMILES	CHT inh	TMEM16A inh	CHT allo act	TMEM16A act
CC1=NN(c2nc(-c3ccc(C)cc3)cs2)C(=O)C1N=Nc1ccc(C(N)=O)cc1 (centres undefined)	i	i	i	-16*
Cc1cc([N+](=O)[O-])nn1CC(=O)NCc1ccccc1	i	i	i	i
CC1(C)CC(=O)C2=C(C1)OC(N)=C(C#N)C2c1ccccc1[N+](=O)[O-] (centres undefined)	i	i	i	-4.6*
CN(C)C(=O)N1CCC(C(=O)NCc2ccc3c(c2)OCO3)CC1	i	i	i	i
CCN1CCN(CCCNC(=O)CS(=O)(=O)Cc2nc(-c3cccc(OC)c3)oc2C)CC1	i	i	i	i
CCN(CC)CCOC(=O)c1ccc(NC(=O)c2ccc(Cl)c(S(=O)(=O)N3CCCCCC3)c2)cc1	i	25*	i	i
COc1ccc(CCNC(=O)C23CCC(C)(C(=O)C2Br)C3(C)C)cc1OC (centres undefined)	i	i	i	i
CC1(C)CC(=O)C2=C(C1)OC(N)=C(C#N)C2c1ccccc1 (centres undefined)	i	i	i	i
C[C@H]1COc2c(N3CCN(C)CC3)c(F)cc3c(=O)c(C(=O)O)cn1c23	i	i	8.9*	i
O=C(COC(=O)CNS(=O)(=O)c1ccc(Br)cc1Cl)NCCc1ccccc1	i	i	i	i
C=CCn1c(C(CCCC)CC(O)COCC(C)C)n[nH]c1=S (centres undefined)	i	i	i	i
O=C(O)c1ccc(/C=C2\SC(=S)N(NC(=O)c3ccccc3[N+](=O)[O-])C2=O)cc1	i	i	i	i
O=C(NC1CC1)C1CCN(C2CCN(C(=O)Cc3ccc4c(c3)OCO4)CC2)CC1	-10*	i	i	i
O=C(Cc1ccc([N+](=O)[O-])cc1)Nc1cccc(C(=O)N2CCCC2)c1	·	·	·	i
CSc1nnc(N2C(=O)C(O)=C(C(=O)c3ccco3)C2c2ccc(F)cc2)s1 (centres undefined)	i	i	i	-6.6*
O=c1cc(C(F)(F)F)nc(SCc2cccc3ccccc23)[nH]1	i	25*	i	i
COc1ccccc1CNC(=O)COC(=O)CSc1ccc(F)cc1	i	i	i	i
Clc1ccc(CNc2nc(N3CCOCC3)nc(N3CCOCC3)n2)cc1	i	i	i	-7.6*
COc1ccc(-n2nc(C(=O)O)cc2-c2ccccc2)cc1	i	i	i	i
NC(=O)c1ccc(NC(=O)CSc2nncn2-c2ccccc2)cc1	i	i	i	i
Cc1noc(C)c1S(=O)(=O)N(CC(=O)NC(C)c1ccccc1)c1ccc(C(C)C)cc1 (centres undefined)	i	i	i	i
Cc1ccccc1-n1c(=O)c2ccccc2n2nnnc12	i	i	i	i
CCn1c(SCC(=O)Nc2nc(-c3ccccc3)cs2)nnc1-c1ccccc1	i	i	i	i
Cc1c(C(=O)NCc2cccnc2)sc2nc(-c3ccc(F)cc3)cn12	i	i	i	-22*
CCOC(=O)c1cnn(-c2ccc(NS(=O)(=O)c3ccc(Cl)cc3)cc2)c1C(F)(F)F	i	100*	i	i
SMILES	CHT inh	TMEM16A inh	CHT allo act	TMEM16A act
O=C(c1ccc2ccccc2c1)C1CCCN(C(=O)c2cnccn2)C1 (centres undefined)	i	i	i	-4.6*
O=C(CN1CCc2ccccc2C1)c1cccs1	i	i	i	i
Nc1nnc(-c2ccc(F)cc2)s1	i	i	i	i
Cc1ccc(NC(=O)CCn2nnc3ccccc32)cc1	i	i	i	i
O=C(CSc1cccc[n+]1[O-])Nc1cc(Cl)ccc1[N+](=O)[O-]	·	·	·	i
COC(=O)c1ccc(CSc2nc3ccccc3o2)cc1	i	25*	i	i
O=C(CSc1nccn1Cc1ccccc1)NCc1ccccc1	i	i	i	i
Cc1ccc(-c2nc3ncccn3c2Nc2ccc3c(c2)OCCO3)o1	i	i	i	i
Cc1ccc(N2CCN(S(=O)(=O)c3ccc(F)c(C)c3)CC2)c(C)c1	i	i	i	-11*
CN(C)CCN(C)Cc1c2ccccc2c(CN(C)CCN(C)C)c2ccccc12	i	i	i	-5.5*
NS(=O)(=O)c1ccc(-c2ccc(/C=C3\SC(=S)N(C4CCS(=O)(=O)C4)C3=O)o2)cc1 (centres undefined)	i	i	i	-5*
CC(=O)c1cccc(NC(=S)N2CCN(c3ccccn3)CC2)c1	i	i	i	i
Cc1ccccc1C(=O)NCCNC(=O)c1cnccn1	i	i	i	i
O=C(Nc1ccn(CC(=O)N2CCN(c3ccccn3)CC2)c(=O)n1)OCc1ccccc1	·	·	·	i
Cc1ccc(N2CCN(c3ccc(C)cc3)C2c2cccnc2)cc1	i	25*	i	i
COc1cccc(C2C(C(=O)OC(C)C)=C(C)N=c3s/c(=C\c4ccc(C(=O)O)cc4)c(=O)n32)c1 (centres undefined)	i	i	i	-4.8*
CCOc1ccccc1CNC(=O)CCn1ccc2cc(S(=O)(=O)N3CCCCC3)ccc21	i	i	i	i
Cc1c(C(=O)Oc2cccc3ccccc23)cnn1-c1ccccc1	i	100*	i	i
CCN(CC)CCn1c2c(c(SCC(=O)Nc3ccccc3Cl)nc1=O)CCCC2	i	i	i	i
Cc1ccc(OCC(=O)N(Cc2cccc(Cl)c2)C2CCS(=O)(=O)C2)cc1C (centres undefined)	i	i	i	-40*
CC1CC(C)(C)NC(=S)N1CCC(=O)NCc1ccc(Cl)cc1 (centres undefined)	i	i	i	i
Clc1cccc(Cl)c1/C=C/c1nc2ccccc2[nH]1	i	25*	i	i
CCOc1cccc(C(=O)Nc2ccc3oc(Cc4ccc(Cl)cc4)nc3c2)c1	i	100*	i	i
COc1cc(S(=O)(=O)Nc2ccc(C)cc2)ccc1N=Cc1c(C)c(C#N)c(=O)n(C)c1O	i	i	i	-6*
Cc1cc(C)c2c(=O)n(CC(=O)NCCCN3CCN(c4ccccc4F)CC3)sc2n1	i	100*	i	·
COc1ccccc1N1CCN(C2CCCN(C(=O)CN3CCCCC3=O)C2)CC1 (centres undefined)	i	i	i	i
CCc1ccc(/C=C2\SC(=S)N(CCCC(=O)Nc3ccc(C(=O)O)cc3)C2=O)cc1	i	100*	i	i
